Source: the supplement of paper PMC10681739

These sequences were tested against T1, ETS1 (UniProt P14921) (assay: ETS1 binding intensity (PBM fluorescence) in presence of RUNX1, normalised to ETS1-only experiment (arbitrary fluorescence units); higher = stronger binding). Details: ETS1 concentration 1 nM; RUNX1 concentration 25 nM.
T1 sequence: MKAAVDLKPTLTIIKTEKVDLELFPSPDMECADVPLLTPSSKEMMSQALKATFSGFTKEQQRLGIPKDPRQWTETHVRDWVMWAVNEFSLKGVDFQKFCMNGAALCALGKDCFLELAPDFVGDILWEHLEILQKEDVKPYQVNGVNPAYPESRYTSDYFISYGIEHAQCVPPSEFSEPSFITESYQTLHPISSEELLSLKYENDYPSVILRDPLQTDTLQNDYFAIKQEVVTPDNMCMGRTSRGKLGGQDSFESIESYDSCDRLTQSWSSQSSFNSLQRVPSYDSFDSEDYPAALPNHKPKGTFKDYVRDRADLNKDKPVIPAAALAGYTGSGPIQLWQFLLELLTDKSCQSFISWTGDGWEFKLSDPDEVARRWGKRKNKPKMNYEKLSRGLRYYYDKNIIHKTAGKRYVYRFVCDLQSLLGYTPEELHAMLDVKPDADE
Description: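 Cooperative genomic-context PBM: 36-bp genomic probes with neighbouring ETS1 and RUNX1 sites, double-stranded on Agilent 4x180k arrays. Full-length recombinant human ETS1 (1 nM) was incubated alone or with RUNX1 (25 nM) and detected with anti-ETS1 antibody plus Alexa488 secondary. Value is the median fluorescence intensity over 4 replicate spots; the ETS1+RUNX1 data were normalised to the ETS1-only data using probes without RUNX1 sites. The 36-bp variable region sits on the array probe with constant linker/primer flanks that are not printed.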
For GCCGGTGAGGGCGGAAGTGGTAAGACTGACGTGTCC, the ETS1 binding intensity was 8740. In the case of CCAGTACCCCACTTCCTGACCAAACCACAAAGGTCA, the ETS1 binding intensity is reported as 2450. In the case of AGGTTCCGGCGAAAGTGACCGAAAGTAACCGCCGGG, the ETS1 binding intensity is reported as 518. For GAAGTGAGGTCAGGATGTGGTGGGTGACCCCTGAAA, the ETS1 binding intensity was 1340. For GAAATCACATCCTTTTGCAAAACCACAGGTGTTTTG, the ETS1 binding intensity was 1500. GTGTGAAGGAAGTGTGAGATCAAACCACAGCTGGGT showed an ETS1 binding intensity of 901. In the case of CCCCCACATCCTGTTTGGTTTGTGGGACACCTCAAC, the ETS1 binding intensity is reported as 2550. GACTGGTTTCCTGGTTTTGATGTGGTTTAGAGAAAA gave an ETS1 binding intensity of 630. GTTCTCCTTCCTGTGCCGAGTGTGGTTTGCTATCAA showed an ETS1 binding intensity of 622. TCAGGGGTGGGAGGAAGTGGTTAGGATCAGCCTGGG showed an ETS1 binding intensity of 3120. In the case of GCAGCTCTGGCAGGATGCGGTTAAATATGTAGCCAC, the ETS1 binding intensity is reported as 12800. In the case of TATATGCACAGGAAGTCCCTTACAACCCACTCTGTT, the ETS1 binding intensity is reported as 3840. GCTTTGCAGTTTCCTCTATGGAACACCACACACAGT gave an ETS1 binding intensity of 499. In the case of CAGAGGCCCGGCCTCTTCCGCCACAACTCCGGCCCG, the ETS1 binding intensity is reported as 356. TCACCCTCTCACTTCCTGCGGGTCCCAGGCTCAGGC was tested, and the ETS1 binding intensity was 790. Work on GCTAAAGGAAGCTCTGTACAGCTGTGGTAAGGTGGC yielded an ETS1 binding intensity of 792. TCCAGCCCCACCGGAAGTGGATGTGGTTAATCTAGT showed an ETS1 binding intensity of 56400. With ACAGGCTGTCTGCTTCCGTCAGCGGTTATTCCCTTG the ETS1 binding intensity was 602. In the case of GCTGTCCATTTCCGAGATGTTAATGCGGGATCTTGC, the ETS1 binding intensity is reported as 628. Work on AAATCACATACCCGGAAACCACATGCACAGAAGTGG yielded an ETS1 binding intensity of 3060. CTCCGGGAACAGCGGAAAAGGGACCGCATGAACCTC gave an ETS1 binding intensity of 1470. TGAGCCCTACTTCCGGTGGTGCTGTGGTCTGCCCCT was tested, and the ETS1 binding intensity was 13200. With GCTAAGAGCAGGAAATGATCTGGGAACCACCATCAC the ETS1 binding intensity was 3070. CCTGTCTGCTTCCGCCCGGCTTCGGCCCACAGTCAA showed an ETS1 binding intensity of 441. Work on CCTGCCTGACCGGAAGTGCCCGCAACCCCACCGACC yielded an ETS1 binding intensity of 32600. Work on GCGCGCTTCCGCCTTCATGCTAGCAACGCCCGCAGT yielded an ETS1 binding intensity of 560. Sequence CACTTCCTATCGCTACATAACAAATTACCACAGACT has an ETS1 binding intensity of 642. For AAAACAAGGACTTCCGCCTCCCTGCGGTCCCTCCCC, the ETS1 binding intensity was 2730. CACCGACCGGAAGGGCCCCAAGGATCCCCGCAGCAG gave an ETS1 binding intensity of 2710. In the case of GTTTACAGGGGACAGGAAATGTGGGTGAACTCAGCC, the ETS1 binding intensity is reported as 4710. GCTGTGCCGGCAGGATGTGGTCTTTGGTTTCTGTTT gave an ETS1 binding intensity of 12300. Sequence AATCATTTCCTGCCCTAACGTTTGTGGTCTGCCTAG has an ETS1 binding intensity of 1720. ATCAGAGCGGAAATCTCAGTCTTGTGTGGGGACCTG was tested, and the ETS1 binding intensity was 1820. In the case of CCACTCCAGGAAACTCCTCCAGGTGAGCCCACAACT, the ETS1 binding intensity is reported as 474. In the case of GTGGGTTTAGGATATGGGTGTGGTTTCTAATTGTCT, the ETS1 binding intensity is reported as 653. In the case of CTCGGAGCGGAACTACTAGGGTGGTTTCTCCTGAGG, the ETS1 binding intensity is reported as 336. GAACCCAGGTCTGCTTCCTGTGGCCACCATCTGTGC gave an ETS1 binding intensity of 684. Work on AGTTGTGTTTTAGGATGTGGTCAAAGCCCAACAGAG yielded an ETS1 binding intensity of 2150. CCCTGAGCACTTCCCCGTAAGGCTGCGGTGCACGGG was tested, and the ETS1 binding intensity was 460. CCGATTTCCCCGGACGTGGTGAGACCGCGCTTCGTC was tested, and the ETS1 binding intensity was 855.
